Results on 40 sequences are retold here after the supplement of paper PMC6555819.

This assay relates to VDR:RXRa (NR concentration 270 nM, RXRa partner concentration 90 nM). The experiment in a line: PBM binding z-score (relative to random genomic background probes); higher = stronger binding; sequences stand for … in GC…GCGATTGACAGCGTAGAATGAAGG
As to the method:
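Protein-binding microarray (Agilent 4x180K custom design, double-stranded 60-nt probes: 5' GC cap, 34-nt variable region, 24-nt constant primer region; full probe sequence given). Purified or IVT nuclear receptor:RXRα heterodimers (3:1 NR:RXRα, mostly 270:90 nM) or homodimers were incubated for 1 h in PBS with 2% milk and no ligand, then detected with Alexa488 antibodies. Fluorescence from o1-orientation probes (~5 replicates averaged) was converted to z-scores against 500 random hg19 background probes. Variable regions are seed direct-repeat (DR0–DR5) sites, all their single-nucleotide variants and half-site ablations.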
As to ACTAGTTGGTGAGCTGAGGTCACACACAATTCGG, the PBM binding z-score came out at 3.55.
In the case of CGAACTAGGTCAGAACAGGACAGAGAAGGATGAT, the PBM binding z-score was found to be 0.496.
The value for TCTTGTAGATCAATAGAGGTTGAGAAAGTGCGCT was 0.789; that for AGTCAAAGTTCACTAGGTAACCTAAGATTCAGCT was 4.04.
ATAGAAAGGTCGAGGTGAGTATAGAGAAAGGGAA displayed a PBM binding z-score of 2.79.
In turn, CCTAGCAGGCCAGGGTCACTGAAGCATTTCGCTT displayed a PBM binding z-score of 2.68.
The value for TCTAGTAGATCAGCAGGTTAAGAAAGCTGGCCAA was 0.524.
GCTAGCAGGCCATTTGGGCCACTCAATGACGGGC gave a PBM binding z-score of -0.859.
The sequence CGAACTAGGTCAAGGTCAGTGAATCTCCGCACGC registered a PBM binding z-score of 3.19.
The value for CCTACTGGGCCATCGGGTCATTGATATCAACGTT was 2.27; that for TTACCAAGATGAGCTGAGGTCGTTGATCCAACTC was 1.35; that for ACTATTAGTTGAGAAGAGGGCAACCGATAGGTTG was 0.507.
Next, TGTCAAAGTTCAAAGGCAACGTAAGTATCCACAC: 4.26; TCAGACAGGTGAAGGTACCTCAGGTACGCAGTCG: 0.202.
TCATATAGGTAAATGCTAGGTGAAACTCCGATCT returned a PBM binding z-score of 0.855.
In turn, TCAAGCAGGCCAGAGGGTCACTCAAGAGGTACGG gave a PBM binding z-score of 1.52.
The value for CCTTACGTGTCACTCCAGGTTATAGCATCGGAGT was 1.33.
The value for CGTCAAAGTTGAAGGTAACGTAACAGAAAGCAGC was -0.0741; that for CATACTAGGTCACAGAGGTCAAAGTCCGTGCGTA was 7.98.
AGAATGAGGTTACCAAAGATCAGCGAAACGCTTG showed a PBM binding z-score of 1.33.
In turn, AGTCAAGGTTCATCTAGGTAACGTAAGATATGCT gave a PBM binding z-score of 4.56.
The sequence ATATGTAGGTTATGGGTCATTCAGGTTGGTTCGC showed a PBM binding z-score of 4.33.
Next, CTTCCAAGGTCAAGGTCAGTGAAAGAGACTCGAA: 4.87.
Next, TAGCCTAGATCATTGGGCCAGTATAGTACGCATC: -0.685; CCTGACAGGTGAAAGGTAACTCAGTCTGGTACGC: 0.319.
For the sequence TAGCCTAGGTCATGCTGGCCAGTATAGTGTCGGC, the PBM binding z-score came out at 2.04.
Take ATATGTAGGGTATCGGGTCATTCAGTTTGCGCAT: the PBM binding z-score came out at 5.05.
For the sequence CCTACTGGGCCGAAAAGGTCATTGATGCCGATAA, the PBM binding z-score was 4.48.
Next, TCATATAGGTAATACCGGTGAAAGTCGGCATCTA: 0.463; TGGCCTAGGTCATTGGGCCAGTATAGTACGCATC: 1.87; TCTTCTAGGTCAGTTGGTCAGCTAACGAGCTGCC: 1.3.
Consider TCTGCTAGGTCAGTTGGTCAGTTAACGAGCTGCC, for which the PBM binding z-score worked out at 0.0446.
Take TCTGCTAGGTAAACGATGGTCAGCTAATCTGCTA: the PBM binding z-score was -0.409.
The value for TCATAGAGGTAAAGGTGAAAGTCGAACGATATGA was 0.788; that for GATACAGGGTCAACGCCAGAGTACGCGTATTGAT was 4.77; that for AGTACAGGGTCACTAGGCCAGAGTAGGTACGAAT was 3.83.
The value for TAGCCTAGGTCATGGGGCAGTATACCACGCGAAC was 2.45.
The value for GCTATTAGTTGTAAGGGCAACCGAATGATTCTCG was 0.148; that for TCTTATAGATCAAAGGTTAAGAAAGCCGAAGCCT was 2.27.
On to TCATATAGGTAATACAGGTGAAAGGCGGCATCTA, for which the PBM binding z-score worked out at 1.17.
